Measurements as given in PubChem BioAssay (NCI).
The panel holds about 83,000 compounds, 20% with a hit somewhere; the sample as a whole holds those more often.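 96-well plates, one dose, 48 hours. Percent growth reported; active if below 10.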 Unmarked numbers belong to inactive results. Activity calls are given as the source filed them.

Legend:
Assay in all cases: NCI-60 one-dose screen, 48 h (100 = growth as untreated, 0 = no growth, -100 = all killed)
Settings in all cases: 10 µM
HT29 colon = test system: HT29 colon
SNB-75 CNS = test system: SNB-75 CNS
SNB-19 CNS = test system: SNB-19 CNS
U251 CNS = test system: U251 CNS
PC-3 prostate = test system: PC-3 prostate
SK-MEL-5 melanoma = test system: SK-MEL-5 melanoma
UACC-62 melanoma = test system: UACC-62 melanoma
LOX IMVI melanoma = test system: LOX IMVI melanoma
SK-MEL-28 melanoma = test system: SK-MEL-28 melanoma
SK-MEL-2 melanoma = test system: SK-MEL-2 melanoma
SN12C renal = test system: SN12C renal
UO-31 renal = test system: UO-31 renal
TK-10 renal = test system: TK-10 renal
ACHN renal = test system: ACHN renal
CAKI-1 renal = test system: CAKI-1 renal
A498 renal = test system: A498 renal
CCRF-CEM leukemia = test system: CCRF-CEM leukemia
MOLT-4 leukemia = test system: MOLT-4 leukemia
SR leukemia = test system: SR leukemia

SMILES | growth (HT29 colon) | growth (SNB-75 CNS) | growth (SNB-19 CNS) | growth (U251 CNS) | growth (PC-3 prostate) | growth (SK-MEL-5 melanoma) | growth (UACC-62 melanoma) | growth (LOX IMVI melanoma) | growth (SK-MEL-28 melanoma) | growth (SK-MEL-2 melanoma) | growth (SN12C renal) | growth (UO-31 renal) | growth (TK-10 renal) | growth (ACHN renal) | growth (CAKI-1 renal) | growth (A498 renal) | growth (CCRF-CEM leukemia) | growth (MOLT-4 leukemia) | growth (SR leukemia)
O=C(Nc1cccc(-n2cc(-c3ccncc3)c(-c3cc(O)cc(Cl)c3)n2)c1)c1ccc(N2CCOCC2)c(C(F)(F)F)c1 | 16.9% | 23.1% | 12.1% | -9.64% (active) | 19.1% | 32.2% | 10.8% | -48.7% (active) | -52.4% (active) | 22.9% | 46.4% | 3.98% (active) | 70.3% | 20.7% | 14.8% | 72.7% | 13.1% | -29.7% (active) | -12.4% (active)
Cc1ccc(Nc2cc(C)nc(NCCCNc3ccnc4cc(Cl)ccc34)n2)cc1 | -87.2% (active) | -98.5% (active) | -24.9% (active) | -99.2% (active) | -38.4% (active) | -100% (active) | -92.9% (active) | -82.7% (active) | -100% (active) | -97% (active) | -81% (active) | -95% (active) | -94.7% (active) | -98.2% (active) | -87.2% (active) | -59.4% (active) | -27.8% (active) | -47.6% (active) | –
COc1cc(-c2cc(/C=C3\C(=O)Nc4cc(Cl)ccc43)[nH]n2)cc(OC)c1OC | 28.3% | -5.23% (active) | 46.7% | 40.4% | 4.7% (active) | -49.5% (active) | -51.5% (active) | 6.79% (active) | 19.9% | 51.9% | 12.1% | 30.4% | 60.9% | 58% | 38.8% | 50.4% | 13.2% | 13.5% | 16.8%
COc1ccc2c(c1)sc1nc(-c3ccccc3)c(-c3ccsc3)n12 | -5.75% (active) | 6.18% (active) | 40.8% | 26.9% | 16.6% | 9.67% (active) | 36.3% | 40.3% | 60.7% | 5.47% (active) | 50.2% | 37.8% | 46.1% | 54.2% | 27.9% | -7.5% (active) | 23.2% | 36.4% | 6.49% (active)
CCC(=O)N1C/C(=C/c2ccc(OC)cc2)C(=O)/C(=C/c2ccc(OC)cc2)C1 | -35.5% (active) | 52.9% | 68.2% | 4.41% (active) | 16.2% | 15.7% | 27.3% | -58.7% (active) | 19.2% | 82.3% | 27.4% | -7.25% (active) | 70.3% | 28.4% | 13.1% | 83.5% | -5.27% (active) | 11% | -11% (active)
COc1ccc2c(c1)O/C(=C\c1ccc([N+](=O)[O-])s1)C2=O | -12.3% (active) | 55.5% | 67.3% | 14.7% | 14% | 60% | 30.6% | 15.7% | 81.4% | 55.3% | 41.6% | 24% | 42.5% | 25.4% | 44.2% | 85.1% | 10.1% | 10.7% | 12.1%
Fc1ccc2nc(-c3nc(-c4ccccc4)n4ccccc34)[nH]c2c1 | -52.6% (active) | -44.1% (active) | -36.5% (active) | -67% (active) | -71% (active) | 4% (active) | 3.95% (active) | 15.2% | -9.19% (active) | -30.3% (active) | 16.9% | -32.9% (active) | -30.2% (active) | 10.1% | -0.279% (active) | -16.8% (active) | 53.3% | 39.8% | 38%
COc1ccc(-c2ccc(-c3ccc(C(=N)N)cn3)o2)cc1 | 14.1% | 61.1% | 91.5% | 76.3% | 68.3% | 72.3% | 89.7% | 61.8% | 86.5% | 99.5% | 74.9% | 30.7% | 117% | 80.6% | 75.1% | 59.4% | 74.3% | 52.7% | 10.3%
Cc1cccc(C)c1NC(=O)c1sc2nc3c(cc2c1N)C(=O)CCC3 | 85.6% | 82.6% | 66.5% | 85.6% | 70.2% | 57.7% | 67.4% | 91.3% | 81.3% | 69.7% | 90.1% | 79.5% | 88.7% | 89.6% | 52% | -8.11% (active) | 66.5% | 96.2% | 69.1%
CC(=O)N1C/C(=C/c2ccc(Cl)cc2)C(=O)/C(=C/c2ccc(Cl)cc2)C1 | -62.2% (active) | 30.1% | 15% | -76.8% (active) | -42.4% (active) | -52.1% (active) | -74.6% (active) | -79.6% (active) | -54.2% (active) | -0.636% (active) | -42.4% (active) | -88.8% (active) | -15.7% (active) | -46.1% (active) | -15% (active) | -5.57% (active) | -13.3% (active) | 0.236% (active) | -15.1% (active)
C#Cc1ccc(-n2c(/C=C/c3ccc(O)cc3)nc3ncccc3c2=O)cc1 | 109% | -1.11% (active) | 82% | 62.5% | 65.3% | 22.3% | 29.1% | 55.5% | 51.7% | 19.9% | 75.9% | 34.3% | 93.7% | 49.8% | 55.9% | -1.24% (active) | 85.7% | 101% | 18.1%
COc1ccc(Cl)cc1-n1nnc(-c2nc3ccccc3[nH]2)c1N | 47.2% | 32.5% | 77% | 53.2% | 89.2% | 95.9% | 104% | 77.4% | 100% | 93.2% | 94.3% | 71.9% | 85.9% | 51.4% | 67.7% | 89.3% | 104% | 98.5% | 71.8%
CCOC(=O)N1C/C(=C/c2ccc(OC)cc2)C(=O)/C(=C/c2ccc(OC)cc2)C1 | -58.4% (active) | 48.8% | 78% | 12% | 46.5% | 21.6% | 44.6% | -72.2% (active) | 58.6% | 75.1% | 50.2% | 17.1% | 59.5% | 39.3% | 41.9% | -0.589% (active) | 6.4% (active) | 27.3% | -16.7% (active)
CCN(CC)CCC(=O)Nc1cccc2c1C(=O)c1c(c(O)c3ccccc3c1O)C2=O | 57.5% | 38% | 77.3% | 64.6% | 45.4% | 47.6% | 79.6% | 40.6% | 34% | 112% | 59.5% | -68% (active) | 95.6% | 21.6% | 14% | 71.4% | -3.1% (active) | 2.61% (active) | 6.44% (active)
N=C(N)c1ccc(-c2ccc(-c3cccs3)s2)cc1 | -53.8% (active) | 70.9% | 109% | -48.5% (active) | 78% | 31.4% | 40.4% | -81.7% (active) | 37.7% | 99% | 85.9% | 17.1% | 67.8% | 85.8% | 85.2% | -25.9% (active) | -36.1% (active) | -48.6% (active) | -35.6% (active)
O=C1/C(=C\c2ccc(F)cc2)CN(C(=O)c2ccc([N+](=O)[O-])cc2)C/C1=C\c1ccc(F)cc1 | -56.9% (active) | 56.7% | 67.5% | 9.03% (active) | 28.6% | 45.7% | 40.3% | -53.3% (active) | 65.1% | 74.5% | 46.9% | 24.3% | 87.3% | 44.3% | 39.4% | 52% | 7.75% (active) | 27.2% | -19.3% (active)
